Measured values: PubChem BioAssay AID1159580 (chemical genetic matrix, 2015)
“And” between values parts separate entries of the source, which are not always exact repeats. Identical values can stand only once. Out of some 5,500 compounds screened, about 2,000 (36%) were called active. Another 18% or so got no clear call; they are omitted. No stated cut-off is given here; in the data, active means normalized growth mostly below about 0.91 (no sharp cut-off); inconclusive means no clear call, values can overlap the other calls; inactive means mostly above about 0.92. The list shows a part of the results.

Assay: chemical genetic growth profiling, strain panel (AID 1159580);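 further: tested at 20 µM; growth read once vehicle control cultures reached saturation at 30 °C; 1 = growth at the plate median or of vehicle wells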
Conditions: S. cerevisiae deletion strains, growth OD

Measured: normalized growth

CCCCCC(C)N (stereo unspecified)
inactive: locus YAL013W, strain DEP1, stronger effect = lower value 1.01 | locus YAL021C, strain ccr4, stronger effect = lower value 1.02 | locus YAL026C, strain drs2, stronger effect = lower value 1.02 | locus YAL030W, strain snc1, stronger effect = lower value 1.02 | locus YBL061C, strain skt5, stronger effect = lower value 1.03 | locus YBR009C, strain hhf1, stronger effect = lower value 1.03 | locus YBR021W, strain FUR4, stronger effect = lower value 1.01 | locus YBR023C, strain chs3, stronger effect = lower value 1.05 | locus YBR171W, strain sec66, stronger effect = lower value 1.04 | locus YBR229C, strain ROT2, stronger effect = lower value 1.01 | locus YBR231C, strain swc5, stronger effect = lower value 1.04 | locus YBR279W, strain paf1, stronger effect = lower value 1.02 | locus YCL011C, strain gbp2, stronger effect = lower value 1.02 | locus YCL016C, strain dcc1, stronger effect = lower value 1.03 | locus YCL029C, strain bik1, stronger effect = lower value 0.994 | locus YCL061C, strain MRC1, stronger effect = lower value 1.02 | locus YCL069W, strain vba3, stronger effect = lower value 1.03 | locus YCR088W, strain abp1, stronger effect = lower value 1.02 | locus YDL005C, strain med2, stronger effect = lower value 1.04 | locus YDL035C, strain GPR1, stronger effect = lower value 1.02 | locus YDL040C, strain nat1, stronger effect = lower value 1.03 | locus YDL074C, strain BRE1, stronger effect = lower value 1.02 | locus YDL101C, strain DUN1, stronger effect = lower value 1 | locus YDL134C, strain PPH21, stronger effect = lower value 1.02 | locus YDL185W, strain tfp1, stronger effect = lower value 0.999 | locus YDL192W, strain arf1, stronger effect = lower value 0.997 | locus YDR001C, strain nth1, stronger effect = lower value 1.02 | locus YDR069C, strain doa4, stronger effect = lower value 1.01 | locus YDR101C, strain arx1, stronger effect = lower value 0.99 | locus YDR137W, strain rgp1, stronger effect = lower value 1.08 | locus YDR150W, strain NUM1, stronger effect = lower value 1.02 | locus YDR159W, strain sac3, stronger effect = lower value 1.02 | locus YDR162C, strain NBP2, stronger effect = lower value 1.01 | locus YDR195W, strain ref2 1.03 | locus YDR297W, strain sur2, stronger effect = lower value 1.02 | locus YDR318W, strain mcm21, stronger effect = lower value 0.994 | locus YDR334W, strain swr1, stronger effect = lower value 1.02 | locus YDR335W, strain msn5, stronger effect = lower value 1.03 | locus YDR388W, stronger effect = lower value 0.993 | locus YDR392W, strain spt3, stronger effect = lower value 0.996 | locus YDR502C, strain sam2, stronger effect = lower value 0.993 | locus YEL003W, strain gim4, stronger effect = lower value 1.02 | locus YEL037C, strain rad23, stronger effect = lower value 1.02 | locus YEL061C, strain CIN8 (second series), stronger effect = lower value 1.03 | locus YEL061C, strain CIN8, stronger effect = lower value 1.01 | locus YER015W, strain faa2, stronger effect = lower value 1.02 | locus YER016W, strain bim1, stronger effect = lower value 1.02 | locus YER110C, stronger effect = lower value 0.989 | locus YER111C, strain swi4, stronger effect = lower value 1.03 | locus YER155C, strain BEM2 (second series), stronger effect = lower value 1 | locus YER155C, strain BEM2, stronger effect = lower value 1.02 | locus YER167W, strain BCK2, stronger effect = lower value 1.01 | locus YFR010W, strain ubp6, stronger effect = lower value 1.02 | locus YGL078C, strain dbp3, stronger effect = lower value 0.995 | locus YGL086W, strain mad1, stronger effect = lower value 1.01 | locus YGL167C, strain pmr1, stronger effect = lower value 1.03 | locus YGL173C, strain kem1, stronger effect = lower value 1.03 | locus YGL227W, strain vid30, stronger effect = lower value 1.02 | locus YGL240W, strain doc1, stronger effect = lower value 1.02 | locus YGL248W, strain PDE1, stronger effect = lower value 1 | locus YGL253W, strain hxk2, stronger effect = lower value 1.03 | locus YGR078C, strain PAC10, stronger effect = lower value 0.908 | locus YGR135W, strain pre9, stronger effect = lower value 0.996 | locus YGR229C, strain SMI1, stronger effect = lower value 1.01 | locus YGR252W, strain gcn5, stronger effect = lower value 1.05 | locus YHR027C, strain rpn1, stronger effect = lower value 1.02 | locus YHR030C, strain SLT2, stronger effect = lower value 1.02 and 1.01 | locus YHR079C, strain IRE1 (second series), stronger effect = lower value 0.996 | locus YHR079C, strain IRE1, stronger effect = lower value 0.99 | locus YHR094C, strain hxt1, stronger effect = lower value 0.998 | locus YHR129C, strain ARP1, stronger effect = lower value 1.01 | locus YHR142W, strain chs7, stronger effect = lower value 1.04 | locus YHR200W, strain rpn10, stronger effect = lower value 0.996 | locus YIL066C, strain RNR3, stronger effect = lower value 1.02 | locus YIL073C, strain SPO22, stronger effect = lower value 0.987 | locus YIL125W, strain kgd1, stronger effect = lower value 1 | locus YIR030C, strain dcg1, stronger effect = lower value 0.996 | locus YJL092W, strain hpr5, stronger effect = lower value 1.02 | locus YJL095W, strain BCK1 (second series), stronger effect = lower value 1.02 | locus YJL095W, strain BCK1, stronger effect = lower value 0.999 and 1 | locus YJL115W, strain asf1, stronger effect = lower value 1.02 | locus YJL129C, strain trk1, stronger effect = lower value 1.05 | locus YJL134W, strain LCB3, stronger effect = lower value 1 | locus YJL154C, strain vps35, stronger effect = lower value 1.01 | locus YJL164C, strain tpk1, stronger effect = lower value 1.02 | locus YJL166W, strain qcr8, stronger effect = lower value 1.02 | locus YJL168C, strain set2, stronger effect = lower value 0.991 | locus YJL187C, strain SWE1 (second series), stronger effect = lower value 1.01 | locus YJL187C, strain SWE1, stronger effect = lower value 1.02 | locus YJR043C, strain POL32, stronger effect = lower value 0.998 | locus YJR066W, strain TOR1, stronger effect = lower value 0.942
